This is a sample that favours compounds with a hit; in the whole collection about 7.6% have one here.
M1 antagonist: antagonists of rat M1 muscarinic receptor. P08482. CHO-M1 cells, Fluo-4 calcium, ACh EC80 antagonist mode; stronger effect = lower value. B-score at 10 µM. 3.4% of 64,000 active;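 active means calcium fluorescence response, raw or row-and-column corrected B-score, differing from the plate sample mean either way at a set confidence level, mostly lower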
PLAP act: human PLAP activation. 1.2% of 96,000 active. purified PLAP enzyme, luminescent substrate read-out; stronger effect = higher value. activation fold at 20 µM. AID 696; in the data active means activation fold above about 2
Target sequence (P05187 whole entry, looked up): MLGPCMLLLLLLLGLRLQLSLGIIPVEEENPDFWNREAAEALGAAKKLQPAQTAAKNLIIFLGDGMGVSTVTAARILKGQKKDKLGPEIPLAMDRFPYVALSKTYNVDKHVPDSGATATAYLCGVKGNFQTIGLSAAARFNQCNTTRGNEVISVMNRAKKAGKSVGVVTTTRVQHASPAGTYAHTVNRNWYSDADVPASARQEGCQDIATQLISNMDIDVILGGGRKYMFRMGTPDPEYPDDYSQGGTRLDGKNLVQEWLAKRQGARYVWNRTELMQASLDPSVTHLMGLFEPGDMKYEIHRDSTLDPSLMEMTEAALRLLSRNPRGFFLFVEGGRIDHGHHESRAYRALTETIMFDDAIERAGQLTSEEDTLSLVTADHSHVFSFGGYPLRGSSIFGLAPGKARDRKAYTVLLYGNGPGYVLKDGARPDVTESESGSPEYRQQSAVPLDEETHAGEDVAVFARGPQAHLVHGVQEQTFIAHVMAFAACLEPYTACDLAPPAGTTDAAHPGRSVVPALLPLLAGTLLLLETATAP
Cav32 inh: human Cav3.2 channel inhibition, primary screen. O95180. Cav3.2-expressing cells, Fluo-4 calcium fluorescence FDSS; stronger effect = lower value. B-score at 10 µM. 4% of 100,000 active. AID 449739;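 active means single-dose well whose peak fluorescence ratio is a statistical outlier from its plate by either plate-standardised score or position-corrected B-score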
M1 ag: activates the M1 muscarinic receptor; CHO-M1 cells, Fluo-4 calcium fluorescence, agonist mode; stronger effect = higher value; 3% of 64,000 active; AID 626; B-score at 10 µM;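 active means fluorescence rise, raw or as B-score row- and column-corrected plate score, outside the 99.7% band of its plate's samples, either direction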
M1 agonist conf: rat M1 muscarinic agonism, confirmation; shares compounds with M1 ag; CHO-M1 cells, Fluo-4 calcium fluorescence, agonist mode; actives lie on both sides; fluorescence change (max-min) at 10 µM; 19% of 1,700 active;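 active means fluorescence change differs from the solvent-only DMSO control mean at a set confidence level in both duplicate runs; inconclusive means differs from solvent-only control mean in just one of two runs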;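 further: an EC20 dose of acetylcholine follows compound addition during the same imaging run; raw fluorescence intensity difference in instrument units with no normalization to controls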
M4 agonist ctr: counter-screen for M1 agonists: activity at rat M4 receptor | CHO M4/Gqi5 cells, Fluo-4 calcium fluorescence, agonist mode; actives lie on both sides | 9% of 1,700 active | fluorescence change (max-min) at 10 µM | shares compounds with M1 ag;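 active means fluorescence change differing from the plate's solvent-only control wells at 99.7% confidence in both duplicates, whether higher or lower; inconclusive means differs from solvent controls in only one of two duplicates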
M1 antag conf: confirmation of rat M1 muscarinic receptor antagonists; shares compounds with M1 antagonist; 43% of 1,700 active; AID 677; calcium response (max-min fluorescence) at 10 µM; CHO-M1 cells, Fluo-4 calcium, ACh EC80 antagonism; stronger effect = lower value;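 active means calcium response below the same-plate mean of wells given acetylcholine alone at its 80%-effect dose, minus 3 SD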;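 further: raw fluorescence intensity difference in arbitrary instrument units and not normalized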
mGluR4 antag: selectivity test for M1 antagonists: human mGluR4 receptor; shares compounds with M1 antagonist; CHO-mGluR4 calcium flux, Fluo-4 fluorescence, glutamate EC80; stronger effect = lower value; fluorescence response (max-min) at 10 µM; 0.9% of 1,700 active; AID 678;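 active means fluorescence response below the plate's average for near-maximal glutamate wells, less 3 SD of those wells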;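 further: raw unnormalized fluorescence span taken in the window right after glutamate addition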
Active calls of the source: *; u = inconclusive; x = no result shown.

SMILES	M1 antagonist	PLAP act	Cav32 inh	M1 ag	M1 antag conf	mGluR4 antag	others
O=c1c2ccccc2nc2n1CCN2Cc1ccc(Cl)cc1	-1.8	1	-0.35	5.6*	x	x	M1 agonist conf=u;M4 agonist ctr=-59
Cc1ccc(-c2[nH]nc3c2C(c2ccc(OC(=O)N4CCOCC4)cc2)C(C#N)=C(N)O3)cc1 (stereo not drawn)	-0.64	1.2	-1.3	0.21	x	x
CCOC(=O)N1CCN(C(=O)c2noc(C(C)C)c2[N+](=O)[O-])CC1	x	x	-0.024	x	x	x
CCCCn1c(=O)n(Cc2cccc(F)c2)c(=O)c2c1ncn2Cc1ccco1	-1.5*	1	-4.3	0.33	515	213
CCCN(CCC)C(=O)CSc1nc2n[nH]c(C)c2c(=N)n1-c1ccc(OC)cc1	-0.14	x	x	0.47	x	x
COC(=O)C1=CN(CC2CCCO2)C=C(C(=O)OC)C1c1ccccc1C(F)(F)F (stereo not drawn)	x	1.1	1	x	x	x
O=C1CSC(c2nn(-c3ccccc3)cc2-c2cc3ccccc3oc2=O)N1Cc1ccco1 (stereo not drawn)	-0.25	1.4	-1.7	3.2*	x	x	M1 agonist conf=11;M4 agonist ctr=-38
O=C1NC2NC(=O)N(C(Cc3ccccc3)C(=O)O)C2N1 (stereo not drawn)	0.4	0.9	0.58	-0.61	x	x
CCC(=O)Nc1ccc(NC(=O)CN2CCCC(C)C2)c(Cl)c1 (stereo not drawn)	-2.8*	1.5	0.89	-1.4	613	201
CC(C)(C)Cc1nc(-c2ccc(Cl)cc2)no1	x	1	0.6	x	x	x
O=S(=O)(Cc1ccccc1Cl)Nc1ccccn1	-0.32	1	0.98	0.017	x	x
COc1ccc(Oc2c(C)oc3c(CN(C)C)c(O)ccc3c2=O)cc1	-7.5*	1.1	0.62	0.43	371*	182
CCC(CC)C(=O)Nc1c2c(nn1-c1ccc(OC)cc1)CS(=O)C2 (stereo not drawn)	-3.3*	0.7	0.45	-2.4*	675	175	M1 agonist conf=u;M4 agonist ctr=-36
Cc1nc2sccn2c(=O)c1CCN1CCC(=C(c2ccccc2)c2ccc(F)cc2)CC1	-10*	x	-4.2	0.65	138*	209
N#CC1C(C#N)N2CCCN2C1c1ccc(Cl)cc1 (stereo not drawn)	x	x	0.11	x	x	x
O=C(Cn1ncc2c(=O)oc3ccccc3c21)N1CCCN(Cc2ccccc2F)C1	-0.88	1.1	0.97	6*	x	x	M1 agonist conf=-10;M4 agonist ctr=-33
CC(C)n1c(-c2ccco2)csc1=Nc1cccnc1	-3.3*	0.8	-5.2*	-0.23	471*	194
COc1ccc(NC(C)=O)cc1NC(=O)CN1CCN(CC(=O)Nc2ccc(Cl)cc2)CC1	-0.21	1.6	2.5	-1	x	x
Cc1nnsc1SCCNC(=O)c1ccc(F)cc1	x	0.8	0.11	x	x	x
CCCC(=O)c1ccc(N2CCN(C(=O)c3ccccc3Br)CC2)c(F)c1	-3.2*	1	0.39	3.1*	x	x	M1 agonist conf=u;M4 agonist ctr=-46
CCOC(=O)c1cnc2c(C(=O)OC)cccc2c1NCc1ccco1	-1.3	1.5	-0.035	-0.92	x	x
Cc1cc(=O)n(C)c(=O)n1CCCCCN1CCCC1	-1.6*	1	-0.12	0.16	660	249
COc1ccc(/C(C)=N/NC(=O)c2ccc(N(C)C)cc2)cc1	x	1	x	x	x	x
OC(CSc1c(Cl)cccc1Cl)CN1CCN(c2ccc(F)cc2)CC1 (stereo not drawn)	x	1.4	-2.3	x	x	x
CCOc1ccc(N=Cc2c(O)cc(C)oc2=O)cc1	-10*	1	0.61	-3.4*	688	203	M1 agonist conf=-13;M4 agonist ctr=u
SMILES	M1 antagonist	PLAP act	Cav32 inh	M1 ag	M1 antag conf	mGluR4 antag	others
Cc1oc(-c2ccc(Cl)cc2)nc1CN1CCCC(C(=O)NCCCN2CCCC2=O)C1 (stereo not drawn)	-4*	1.7	x	-0.83	510	247
COCCN(C(=O)Cn1nnc2ccccc21)C(C(=O)NC1CCCC1)c1cccc(OC)c1OC (stereo not drawn)	-3.9*	1.3	0.81	-0.32	600	217
CC1CCCCN1CCNC(=O)c1cc2c(=O)n(C)c3ccccc3c2n1C (stereo not drawn)	-4.2*	1.8	0.56	-2.7*	419*	254	M1 agonist conf=-17;M4 agonist ctr=-25
CCN(CC)C(=O)N1CCN(S(=O)(=O)c2ccc(C)cc2)CC1	x	1.2	0.062	x	x	x
CCOC(=O)CSc1nnc(CNC(=O)c2ccc(S(=O)(=O)N3CCCC3)cc2)n1C	-1.2*	1.2	x	1.3	426	204
CCS(=O)(=O)C(=C1NCCO1)S(=O)(=O)CC	0.55	1	-0.78	-0.51	x	x
O=C(c1cc(-c2ccccc2)nc2ccccc12)N1CCN(c2ccccn2)CC1	-1.2	1.5	-3.1	4.1*	x	x	M1 agonist conf=-16;M4 agonist ctr=-41
O=C(CN(CCc1ccccc1)C(=O)CNS(=O)(=O)c1ccc(F)cc1)NCC1CCCO1 (stereo not drawn)	-2.3*	1.6	-0.23	0.074	642	238
CCN(CC)C(=O)CC(c1ccccc1)c1ccco1 (stereo not drawn)	x	1.4	0.11	x	x	x
CCOc1ccccc1NC(=O)CC1Nc2cc(C)c(C)cc2NC1=O (stereo not drawn)	-2.6*	1.4	-2.8	-2.3*	597	232	M1 agonist conf=-10;M4 agonist ctr=-41
COc1ccc(OC)c2[nH]c(=O)c(CCNC(C)=O)cc12	-0.29	1	-0.084	0.13	x	x
CCOc1cccc(OCCCCN2CCCCC2)c1	-3.1*	0.9	0.51	0.36	329*	214
C#Cc1ccc([C@@H]2C=C(C(=O)NCc3ccccc3)O[C@H](OCCCCO)C2)cc1	x	x	-0.47	x	x	x
CCOC(=O)c1ccc(Nc2c(CC)c(C)nc3ncnn23)cc1	-0.31	x	1	0.57	x	x
CC(C)Cn1c(N)c(C(=O)COC(=O)CC23CC4CC(CC(C4)C2)C3)c(=O)n(C)c1=O	x	1.5	-0.75	x	x	x
CCOc1ccc(NC(=O)CNC(=O)c2ccc(OC)c(OC)c2)cc1	-0.15	0.9	x	1.1	x	x
CC(C)COC(=O)C(C#N)c1nc2ccccc2nc1N1CCN(Cc2ccccc2)CC1 (stereo not drawn)	-1.3*	1.3	-4*	-2.3*	631	178	M1 agonist conf=8.3;M4 agonist ctr=-8.4
CCOC(=O)c1cnc2ccccc2c1NCCO	-2.9*	0.9	-0.11	1.3	409*	212
CCCCOc1ccc(C(=O)NC)cc1	0.64	0.8	0.052	-0.77	x	x
CCOC(=O)CSc1nc2ccccc2c(=O)n1CC1CCCO1 (stereo not drawn)	-0.59	0.8	-0.64	-0.019	x	x
CCOC(=O)c1ccc(NC(=O)N2CCN(CCc3ccccc3)CC2)cc1	-2.2*	1.6	-0.21	-2.4*	459	192	M1 agonist conf=-1.7;M4 agonist ctr=-23
Cc1c(N2C(=O)c3ccc4c5c(ccc(c35)C2=O)CC4)c(=O)n(-c2ccccc2)n1C	-0.19	1.1	1.4	0.62	x	x
CCOC(=O)N1CCC(NC2CCCCCCC2)CC1	-11*	1.5	0.53	-0.23	100*	219

Screens as filed in PubChem.
